NS1 function inh – blocks influenza NS1 protein function; Potency, µM (doses to about 46.1 µM), inactives show at the highest dose activity, positive = more growth; actives 0.4% (n = 270,000); AID 2326; calls by dose curve; further: actives are rising curves; nearly all actives have a fitted effect of over 50% in size
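A cell-based growth assay was used: compounds that relieve NS1-induced slow growth of budding yeast raise OD600. Assay medium was yeast nitrogen base with ammonium sulphate and -URA supplement, pH 6.0, with 2% galactose.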
Pf growth 48h – inhibits P. falciparum growth in the first generation, 48 h; P. falciparum luciferase growth in erythrocytes, 48 h; Potency, µM (top dose mostly 28.7 µM), for inactives: at the highest dose activity change, negative = inhibition, usual class: inhibitors; actives 5.9% (n = 310,000); further: on the % scale 0 is the no-effect control and ±100 the full control effect
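Parasite viability was followed by luminescence of a genomically integrated firefly luciferase. Cultures held 0.1% parasitemia at 2% hematocrit (final), incubated under 5% CO2 at 37 C.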
Sm TGR block – S. mansoni TGR enzyme inhibition; Q962Y6; purified TGR, DTNB reduction, TNB absorbance 405 nm; Potency, µM (top dose mostly 114 µM), without a hit: at the highest dose activity change, negative = inhibition, most hits filed as inhibitors; actives 3% (n = 360,000); AID 485364; further: on the % scale 0 is the no-effect control and ±100 the full control effect; nearly all actives have a fitted effect of over 60% in size
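Kinetic colorimetric format: TGR-catalysed, NADPH-driven DTNB reduction monitored via TNB absorbance. Enzyme dispensed at 20 nM; compound exposure 15 min at room temperature before reaction start.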
Pf growth 96h – P. falciparum growth inhibition at 96 hours | P. falciparum luciferase reporter growth, 96 h | Potency, µM (doses to about 28.7 µM), without a hit: at the top dose activity change, negative = inhibition, most hits filed as inhibitors | AID 504834 | actives 6.9% (n = 320,000); further: on the % scale 0 is the no-effect control and ±100 the full control effect
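Infected RBCs, 2% Hct / 0.05% parasitemia final; luciferase-reporter P. falciparum; cpd 96 h, 37 C, 5% CO2; luciferase detection reagent; luminescence.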
AMA1-RON2 inh – disrupts binding of P. falciparum AMA1 to RON2 | AlphaScreen AMA1-biotinylated RON2 peptide binding | Potency, µM (top dose mostly 58.2 µM), inactives show top-dose activity change, negative = inhibition, actives largely listed as inhibitors | actives 0.2% (n = 360,000) | AID 720542;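 further: 0% = vehicle wells and -100% = peptide control; nearly all actives have a fitted effect of over 45% in size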
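AMA1 (3D7) with his tag at 25 nM final met compounds first, then biotinylated RON2 peptide at 25 nM; detection used donor plus acceptor beads, 10 µg/mL apiece, read by AlphaScreen after 30 min at room temperature.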
The depositor's hits bear a star; [ ] = remark or other dose. Rows were chosen to be rich in hits. Some 11% of all compounds tested hit in one or more screens of this group. Unless noted, the call rests on the fitted dose curve; in most records, active means well fitted curve in the direction sought with a large enough effect; inconclusive means small, poorly fitted or top-dose-only effect, or another doubt; inactive means no such curve, though single readings can be large; an effect the other way counts as inactive or inconclusive. Potency means the concentration at half of the fitted maximal effect.

Screening Cc1ccc(C(=O)OCC(=O)NCc2ccc(Cl)cc2Cl)o1 returned Pf growth 48h -14%, Sm TGR block -10%, Pf growth 96h -24% and AMA1-RON2 inh -1%.
Screening COc1ccc(-c2c3c([nH]c(=S)c2C#N)CCC3)cc1 returned NS1 function inh 24%, Pf growth 48h -28%, Sm TGR block 45µM*, Pf growth 96h -29% and AMA1-RON2 inh -8%.
Screening O=C(Nc1ccc(C(=O)N2CCCCC2)cc1)c1ccc(Br)cc1 returned NS1 function inh -11%, Pf growth 48h inconclusive, Sm TGR block 2%, Pf growth 96h 4.1µM* and AMA1-RON2 inh -1%.
COc1ccc2cc(C3=CCCC3(C)C(=O)O)ccc2c1 (stereo unspecified) was read as AMA1-RON2 inh -7%.
N#Cc1c(Cl)cccc1N1CCC(C(N)=O)CC1 was read as NS1 function inh 1%, Pf growth 48h -21%, Sm TGR block 23%, Pf growth 96h -20% and AMA1-RON2 inh 5%.
`CCCCCn1c2c(c(=N)c3ccccc31)CCC2` gave NS1 function inh -9%, Pf growth 48h 0.66µM*, Sm TGR block 0%, Pf growth 96h inconclusive and AMA1-RON2 inh -12%.
For CCCCn1c(C)cc2c(c1=O)[C@H]1O[C@](CCCC)(Cc3cc(OC)c(OC)cc31)O2 the results were NS1 function inh 4%, Pf growth 48h -2%[5.75 µM], Sm TGR block 0%[22.9 µM] and Pf growth 96h inconclusive.
For O=C(/C=C/c1ccco1)NC(=S)Nc1ccc(N2CCCC2)cc1 the results were NS1 function inh 26%, Pf growth 48h -25%, Sm TGR block inconclusive, Pf growth 96h 204% and AMA1-RON2 inh -20%.
O=C1OC(CO)CN1Cc1ccccc1 (stereo unspecified) was read as NS1 function inh 2%, Sm TGR block 0%, Pf growth 96h 7% and AMA1-RON2 inh -4%.
For Oc1ccc(/C(Cc2ccc3ccccc3n2)=N\Nc2ccccc2)c(O)c1 the results were Pf growth 48h inconclusive, Sm TGR block 25µM*, Pf growth 96h inconclusive and AMA1-RON2 inh -1%.
`CCOC(=O)C1=C(c2ccccc2)c2ccc(OC)cc2N(S(=O)(=O)C(F)(F)F)C1C(=O)OCC` (stereo unspecified) gave AMA1-RON2 inh -10%.
COc1ccc(OC)c(NC(=O)CSc2nncc3ccc(OC)c(OC)c23)c1 was read as NS1 function inh inconclusive, Pf growth 48h inconclusive, Sm TGR block -2%, Pf growth 96h 9.3µM* and AMA1-RON2 inh -28%.
COc1cc([N+](=O)[O-])ccc1N was read as NS1 function inh -5%, Pf growth 48h 11%, Sm TGR block -2%, Pf growth 96h 9.3µM* and AMA1-RON2 inh -13%.
Screening c1ccc(CCNc2ncnc3nc[nH]c23)cc1 returned NS1 function inh -1%, Pf growth 48h 49%, Sm TGR block -7%, Pf growth 96h 42% and AMA1-RON2 inh 6%.
Screening CCN1C(c2ccccc2)C(C)C(=O)C(C)C1c1ccccc1 (stereo unspecified) returned NS1 function inh -9%, Pf growth 48h 12µM*, Sm TGR block 3%, Pf growth 96h 9.3µM* and AMA1-RON2 inh 16%.
`N#C/C(=C\c1ccc(Cl)cc1)C(=O)NC1CC1` gave AMA1-RON2 inh 11%.
`Cn1nnnc1SCCNC(=O)C1CCC(=O)N(Cc2ccc(Cl)cc2)C1` (stereo unspecified) gave NS1 function inh -1%, Pf growth 48h 18%, Sm TGR block -28%, Pf growth 96h inconclusive and AMA1-RON2 inh -10%.
For COC(=O)c1sc(N2CCCCC2)c(C#N)c1N the results were NS1 function inh -3%, Pf growth 48h 32%, Sm TGR block 1%, Pf growth 96h 32% and AMA1-RON2 inh -28%.
For CC(NC(=O)c1ccc(N2CCCC2)c([N+](=O)[O-])c1)c1ccc(S(N)(=O)=O)cc1 (stereo unspecified) the results were NS1 function inh 9%, Pf growth 48h -3%, Sm TGR block -28%, Pf growth 96h 9% and AMA1-RON2 inh -4%.
`CC1=C(C(=O)NCc2ccc(Cl)cc2)C2(CCCCC2)OC1=O` gave Sm TGR block -5%.
`CCOc1cc(CN2CCCC(C(=O)c3cccc(C(F)(F)F)c3)C2)ccc1O` (stereo unspecified) gave NS1 function inh 5%, Pf growth 48h 5.2µM*, Sm TGR block inconclusive, Pf growth 96h 8% and AMA1-RON2 inh -3%.
Screening O=C(CCc1ccc(S(=O)(=O)NC2CCCCC2)cc1)NCc1ccccn1 returned NS1 function inh 6%, Pf growth 48h 29%, Sm TGR block 35µM*, Pf growth 96h -14% and AMA1-RON2 inh 30%.
`COc1ccc(CN(C)C(=O)c2ccc(COc3ccccc3)cc2)c(OC)c1` gave NS1 function inh -27%, Pf growth 48h inconclusive, Sm TGR block 2%, Pf growth 96h inconclusive and AMA1-RON2 inh inconclusive.
CC(C)OCCCn1c(=O)c2ccccc2n2c(-c3ccccc3)nnc12 was read as Sm TGR block 25%.
COc1ccccc1C1CC(c2ccccc2)=NN1C(=S)Nc1ccccc1 (stereo unspecified) was read as Pf growth 48h 3.3µM*, Sm TGR block 0%, Pf growth 96h inconclusive and AMA1-RON2 inh -9%.
`CCCCCCSc1cccc(-c2nc3cc(C)ccn3c2NC2CCCCC2)c1` gave Pf growth 48h 9.3µM*, Sm TGR block 1%, Pf growth 96h inconclusive and AMA1-RON2 inh 21%.
O=[N+]([O-])c1ccc(S(=O)(=O)N2CCN(c3ccccn3)CC2)cc1 was read as AMA1-RON2 inh 5%.

Assay outcomes from PubChem BioAssay.
